The record followed here is PubChem BioAssay (NCATS).

The structures appear in SMILES notation. Inconclusive results are not listed. Values without a mark were called inactive. Calls come from the whole dose curve; as a rule, active = well fitted curve in the direction sought with a large enough effect in the signal ratio (not every such curve was filed as active); inconclusive = small, poorly fitted or top-dose-only effect, or effect the other way, or a change in a side signal; inactive = no such curve, though single readings can be large or run the other way; the % refers to the signal ratio.

The assay deals with Tyrosine-protein phosphatase non-receptor type substrate 1 (Homo sapiens) + Leukocyte surface antigen CD47 (Homo sapiens) (UniProt P78324+Q08722). Kind of assay: CD47-SIRPalpha protein protein interaction - HTRF assay qHTS validation (AID 1347058). Note: 0% is about no effect. To be noted: TR-FRET HTRF CD47-His / biotin-SIRPalpha binding, ratio 665/615; series mostly up to 38.3 µM; activity change, negative = inhibition: at the top concentration. An excerpt: SIRPalpha is a myeloid cell expressed immunomodulatory receptor that binds the tumor expressed immune checkpoint CD47. Therapeutic disruption of this interaction leads to immune-mediated tumor rejection. This assay was used to quantitate CD47-SIRPalpha binding biochemically and evaluate chemical libraries for novel CD47-SIRPalpha inhibitors. To recapitulate the biological interaction of CD47 and SIRPalpha, we designed expression constructs to produce their recombinant, soluble, extracellular interaction domains. CD47 was produced with an N-terminal 6His tag. SIRPalpha was produced with an N-terminal Avi-Tag for site-specific biotin incorporation. The CD47-SIRPalpha interaction was measured by TR-FRET using affinity tag linked reagents (anti-6His-Eu donor and streptavidin-XL665 acceptor). SIRPalpha without biotin incorporation was used as a positive control inhibitor.
Sequence of Tyrosine-protein phosphatase non-receptor type substrate 1 (Homo sapiens) + Leukocyte surface antigen CD47 (Homo sapiens) (P78324 whole entry, looked up): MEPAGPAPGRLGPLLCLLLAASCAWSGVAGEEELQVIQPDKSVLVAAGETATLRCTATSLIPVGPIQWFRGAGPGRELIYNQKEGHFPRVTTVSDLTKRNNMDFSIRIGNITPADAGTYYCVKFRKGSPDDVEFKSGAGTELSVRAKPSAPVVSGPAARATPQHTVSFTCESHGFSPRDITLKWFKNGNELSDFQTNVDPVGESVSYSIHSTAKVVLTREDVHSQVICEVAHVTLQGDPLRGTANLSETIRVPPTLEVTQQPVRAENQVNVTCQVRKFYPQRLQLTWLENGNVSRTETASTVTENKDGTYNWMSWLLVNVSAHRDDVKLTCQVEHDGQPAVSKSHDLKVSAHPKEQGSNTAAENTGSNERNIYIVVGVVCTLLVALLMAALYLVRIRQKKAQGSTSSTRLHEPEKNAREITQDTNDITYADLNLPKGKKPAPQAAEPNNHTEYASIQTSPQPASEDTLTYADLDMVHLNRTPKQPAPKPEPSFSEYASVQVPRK
Sequence of Tyrosine-protein phosphatase non-receptor type substrate 1 (Homo sapiens) + Leukocyte surface antigen CD47 (Homo sapiens) (Q08722 whole entry, looked up): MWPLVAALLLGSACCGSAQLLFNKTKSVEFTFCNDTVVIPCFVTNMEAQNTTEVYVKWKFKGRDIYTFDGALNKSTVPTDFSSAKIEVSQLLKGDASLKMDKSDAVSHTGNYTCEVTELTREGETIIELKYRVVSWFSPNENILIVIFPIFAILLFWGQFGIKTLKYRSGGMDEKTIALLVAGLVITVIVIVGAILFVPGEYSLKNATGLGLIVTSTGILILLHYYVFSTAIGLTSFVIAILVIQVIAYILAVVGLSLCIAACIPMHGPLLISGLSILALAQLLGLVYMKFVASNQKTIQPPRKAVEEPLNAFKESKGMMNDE
SEQUENCE No. (e.g., 1, 2, 3, etc.); […] (e.g., Cells, Incubation, Reagent, etc.); VALUE and DESCRIPTION.
1a. Reagent. 3 uL CD47-His (12.5 nM) and Anti-His Eu Donor reagent (0.7 nM) added to respective wells in Assay buffer; white/solid bottom high base, med bind 1536-well plates (Greiner 789075)
1b. Reagent. 2 uL Assay buffer negative control for background fluorescence
2. Reagent. 23 nL library compounds (7-pt, 1:4 intraplate titration series) or DMSO control transferred by Pin Tool
3. Centrifuge. Centrifuge plate for 30 s at 1000 RPM
4. Incubation.#Incubate reagents at room temperature for 30 min, protected from light
5. Reagent. 2 uL SIRPalpha-biotin (100 nM) in Assay buffer
6. Incubation.#Incubate reagents at room temperature for 30 min, protected from light
7. Reagent. 1 uL SAV-XL665 (85 nM) acceptor reagent added to respective wells
8. Centrifuge. Centrifuge plate for 30 s at 1000 RPM
9. Incubation. Incubate reagents at room temperature for 30 min, protected from light
10. Detector. Measure Top TR-FRET on EnVision (Eu/APC filter set); calculate ratio Ch1/Ch2
1. Assay buffer composition.#Phosphate buffered saline (PBS; 10 mM Phosphate, 137 mM NaCl, and 2.7 mM KCl; pH 7.4), 0.05% IGEPAL CA-630
2. 23nL of […] library compounds (7 plates) or DMSO vehicle control transferred to 9 Greiner white/solid bottom high base, TC plates in 7 interplate 1:5 titrations (see Yasgar, A. et al. 2008) with Pintool. Two of the 9 plates are DMSO-only in compound field at beginning and end of compound library-treated plates.
10. Detector settings#Mirror = LANCE/DELFIA Dual Enh; Ex. Filter = UV2[TRF] 320; Em. Filter = APC 665; 2nd Em. Filter = Europium 615; Measurement h = 6.5; Ex. light (%) = 100; Delay = […]; Window t = 100 us; No. Seq. windows = 1; Time between flashes = 2000us; No. of flashes = 100; No. of flashes for 2nd detector = 100; Calculation: "Ratio Ch1/Ch2"
Background: Time-resolved FRET reads energy transfer from a long-lived donor to a nearby acceptor.
With `Cc1cccc(C(=O)NCN2CCN(c3ccccc3C#N)CC2)c1`, the “activity change, negative = inhibition” value is -2.24%.
`N[C@@H](CS(=O)O)C(=O)O`: the “activity change, negative = inhibition” value is 2.62%.
For `Cn1cc(C(=O)OCC2CCN(CCNS(C)(=O)=O)CC2)c2ccccc21`, the “activity change, negative = inhibition” value is -0.294%.
`Nc1nc2[nH]c(=O)cnc2c(=O)[nH]1`: the “activity change, negative = inhibition” value was -0.819%.
With `N=C(N)c1ccc(OCCCCCOc2ccc(C(=N)N)cc2)cc1` (tested in a mixture with another compound) the figure was -3.94%.
Take `NC(=O)CC[C@H](N)C(=O)O`: the “activity change, negative = inhibition” value was 0.0853%.
As to `CCN(CC)CCCCCCCCOC(=O)c1cc(OC)c(OC)c(OC)c1`, the “activity change, negative = inhibition” value is -8.22%.
With `C=CCN1CCc2cc(O)c(O)cc2C(c2ccccc2)C1` (stereo not given) the figure was 1.13%; with `O=C1OC(=O)C2C3CCC(O3)C12` (stereo not given), 0.424%.
For `NCCNS(=O)(=O)c1cccc2c(Cl)cccc12`, the “activity change, negative = inhibition” value is 9.57%.
With `NCCCCN`, the “activity change, negative = inhibition” value is -0.448%.
Regarding `COC(=O)C(N)Cc1ccc(Cl)cc1` (stereo not given), the “activity change, negative = inhibition” value was -7.34%.
On to `COc1cc2c(CCNC(C)=O)c[nH]c2cc1O`, for which the “activity change, negative = inhibition” value is 17%.
Turning to `O=C(O)C1=CCCN(CCON=C(c2ccccc2)c2ccccc2)C1`, the “activity change, negative = inhibition” value is -0.778%.
`CC(C)C[C@H](NC(=O)C1OC1C(=O)O)C(=O)NCCCCN=C(N)N` (stereo not given in full): the “activity change, negative = inhibition” value was 1.64%.
With `CC(C)NC[C@H](O)COc1ccc(CC(N)=O)cc1` the figure was 0.788%; with `COc1ccc(C(=O)NCc2cccnc2)cc1C(=O)NCc1cccnc1`, -1.4%.
Regarding `Nc1ncnc2c1c(-c1ccc(Oc3ccccc3)cc1)cn2C1CCCC1`, the “activity change, negative = inhibition” value was -8.47%.
For the compound `NCCS(=O)O`, the “activity change, negative = inhibition” value is -0.696%.
Consider `O=C(O)C1=CCNCC1`, for which the “activity change, negative = inhibition” value is -0.0787%.
For the compound `O=C(O)C1=CCCNC1`, the “activity change, negative = inhibition” value was 7.9%.
As for `NC1C=CC=C(C(=O)O)C1` (stereo not given), the figure is -1.12%.
As for `NC(N)=N[C@@H](CCC(=O)O)C(=O)O`, the figure is 0.0399%.
On to `COc1cc([C@@H]2c3cc4c(cc3[C@H](O)C3COC(=O)[C@@H]32)OCO4)cc(OC)c1OC` (stereo not given in full), for which the “activity change, negative = inhibition” value is 0.0496%.
With `COc1ccc2c(c1)c(CC(=O)O)c(C)n2C(=O)c1ccccc1`, the “activity change, negative = inhibition” value was -1.14%.
As to `O=c1cc(-c2ccccc2F)[nH]c2cc3c(cc12)OCO3`, the “activity change, negative = inhibition” value is 2.42%.
As for `Cn1cc(C(F)(F)F)nc1-c1ccc(OCC(O)CNCCOc2ccc(O)c(C(N)=O)c2)cc1` (stereo not given), the figure is -1.64%; as for `O=C(O)CCC(=O)N1CCCC1C(=O)O` (stereo not given), 0.918%.
In the case of `CCCCC[C@H](CC(=O)NO)C(=O)N[C@H](C(=O)N1CCC[C@H]1CO)C(C)C`, the “activity change, negative = inhibition” value was -4.93%.
Regarding `CCOC(=O)C12CC1/C(=N/O)c1ccccc1O2` (stereo not given), the “activity change, negative = inhibition” value was -7.55%.
`CCCCCCCCCC(=O)NC(CN1CCOCC1)[C@H](O)c1ccccc1` (stereo not given in full): the “activity change, negative = inhibition” value is 0.869%.
As to `CC(=O)N[C@@H](Cc1c[nH]c2ccccc12)C(=O)OCc1cc(C(F)(F)F)cc(C(F)(F)F)c1`, the “activity change, negative = inhibition” value is -3.02%.
With `CSC(=N)N`, the “activity change, negative = inhibition” value is -0.273%.
In the case of `O=c1[nH]c(=S)[nH]c(-c2ccccc2)c1Cc1c(O)ccc2ccccc12`, the “activity change, negative = inhibition” value is 0.228%.
Consider `CCCCCCC(=O)OC1CC(C)(C)NC(C)(C)C1`, for which the “activity change, negative = inhibition” value was -0.435%.
For `C#CCn1c(=O)c2c(ncn2C)n(C)c1=O`, the “activity change, negative = inhibition” value was 1.32%.
In the case of `COc1cccc(OC)c1OCCNCC1CSc2ccccc2O1` (stereo not given), the “activity change, negative = inhibition” value is -5.87%.
With `CO/N=C(\C(=O)N[C@@H]1C(=O)N2C(C(=O)O)=C(CSc3nc(=O)c(O)nn3C)CSC12)c1csc(N)n1` (stereo not given in full) the figure was 10.8%; with `COc1ccc2c(c1)c(CC(=O)O)c(C)n2Cc1ccc(Cl)cc1`, 0.98%.
As for `CCCCOc1cc(CC2CNC(=O)N2)ccc1OC` (stereo not given), the figure is 1.75%.
